Test results published in PubChem BioAssay AID2685 (National Center for Advancing Translational Sciences (NCATS), 2010).
In all, about 320,000 compounds went through this assay and about 2,100 (0.66%) were called active. Not shown: some 53% with an inconclusive outcome. The call rests on the fitted dose curve; in most records, active means well fitted inhibition curve with a large enough effect in the signal ratio, with a control signal flat (not every such curve was filed as active); inconclusive means small, poorly fitted or top-dose-only effect, or effect the other way, or a change in a side signal; inactive means flat fitted curve, though single readings scatter; the % refers to the signal ratio. The sample as a whole holds a higher share of actives than the screen did.
Potency means the concentration at half of the fitted maximal effect.

Experiment: qHTS Assay for Lipid Storage Modulators in Drosophila S3 Cells;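 on cell number change: cells counted by Cell Tracker Red CMTPX staining in the red channel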
Conditions: BODIPY lipid droplet fluorescence, 18-24 h, cells fed with added oleic acid; cell number change: measured here: cell count max response; series mostly up to 46.1 µM
How it was run: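 Laser-scanning cytometry quantifies lipid droplet accumulation (500–530 nm total intensity; droplet/cell object ratio) in oleic acid-fed (400 uM added) Drosophila S3 cells treated with a concentration series. 20 uM Triacsin C defined 100% inhibition.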
In the case of `CCOCCCNC(=O)CN1C(=O)c2cccc3cccc1c23`, the Potency is reported as “inactive” and the cell number change is reported as -5.29%.
For `O=C(CN1C(=O)/C(=C\c2cccs2)SC1=S)Nc1cccc(C(=O)O)c1`, the Potency was “inactive” and the cell number change was 24%.
For `COc1ccc(OC)c(/C=C/C(=O)N2CCCc3ccccc32)c1`, the Potency was “inactive”.
In the case of `CC(=O)Nc1ccc(-n2c(C)ccc2-c2ccccc2)cc1`, the Potency is reported as “inactive” and the cell number change is reported as 12.4%.
With `C=CCn1c(=S)[nH]c2cc(C(=O)NCCc3ccc(S(N)(=O)=O)cc3)ccc2c1=O` the Potency was “inactive” and the cell number change was 16.5%.
For `CC(C)N(C)CCOC(=O)c1ccc2c(c1)OCCO2`, the Potency was “inactive” and the cell number change was -0.0823%.
For `CCOc1ccc(C(C(=O)NC2CCCC2)N(CCCO)C(=O)c2ccc(-c3ccccc3)[nH]2)cc1` (configuration not stated), the Potency was “inactive” and the cell number change was 42.7%.
With `CCOC(=O)C1CCCN(C(=O)C2CCN(c3nnc(-n4cccc4)s3)CC2)C1` (configuration not stated) the Potency was 16.4 µM (active) and the cell number change was -17.4%.
In the case of `Cc1ccc(NC(=O)CN2C(=O)CSC2=O)cc1`, the Potency is reported as “inactive” and the cell number change is reported as -1.37%.
For `COc1cc(/C=N/NC(=O)c2ccc(CN3c4cccc5cccc(c45)S3(=O)=O)cc2)cc(OC)c1O`, the Potency was “inactive” and the cell number change was -26.4%.
For `O=C(Nc1cccc(NC(=O)c2ccccc2[N+](=O)[O-])n1)c1ccccc1[N+](=O)[O-]`, the Potency was “inactive” and the cell number change was -14.1%.
In the case of `OC1(c2ccccc2F)CCN(Cc2nnc(-c3ccccc3)o2)CC1`, the Potency is reported as “inactive” and the cell number change is reported as -15%.
In the case of `O=[N+]([O-])c1cc(N=Nc2ccc3ccccc3c2)ccc1O`, the Potency is reported as “inactive” and the cell number change is reported as -8.5%.
In the case of `O=C(CNC(=O)c1ccco1)N=Nc1c(O)[nH]c2ccc([N+](=O)[O-])cc12`, the Potency is reported as 1.03 µM (active) and the cell number change is reported as 26.6%.
For `Brc1cccc(-c2nnc(-c3ccccc3)o2)c1`, the Potency was “inactive” and the cell number change was 1.68%.
In the case of `CCn1cc(/C=N/O)c(C)n1`, the Potency is reported as “inactive” and the cell number change is reported as 7.41%.
With `Cc1cc(C)n2c(SCc3c(C)noc3C)nnc2n1` the Potency was “inactive” and the cell number change was 2.46%.
With `CCOC(=O)c1sc(NC(=O)CCc2ccccc2)nc1C` the Potency was “inactive” and the cell number change was 3.17%.
For `CCOC(=O)CC(=O)CSc1nc2c(sc(=S)n2-c2ccccc2)c(=O)[nH]1`, the Potency was “inactive” and the cell number change was 3.4%.
With `CC(C)/C(=N/Nc1ccccc1[N+](=O)[O-])c1ccccc1` the Potency was 9.2 µM (active) and the cell number change was -12.6%.
For `CCCN1CCC(=NNc2ccc(S(N)(=O)=O)cc2[N+](=O)[O-])CC1`, the Potency was “inactive” and the cell number change was -0.104%.
With `CCOC(=O)N1CCN(S(=O)(=O)c2ccc(C)c(C)c2)CC1` the Potency was “inactive”.
In the case of `CC(=O)N1N=C(c2c(-c3ccccc3)c3cc(C)ccc3[nH]c2=O)CC1c1ccco1` (configuration not stated), the Potency is reported as “inactive”.
In the case of `Cc1ccc(C(=O)c2c(NC(=O)c3cccnc3)sc3c2CCCC3)cc1`, the Potency is reported as “inactive” and the cell number change is reported as 17.7%.
With `Cc1ccc(NC2CCCN(C(=O)c3cnc4ccccn4c3=O)C2)cc1C` (configuration not stated) the Potency was “inactive” and the cell number change was 10.1%.
For `COC(=O)CN(c1cccc(F)c1)S(C)(=O)=O`, the Potency was “inactive”.
For `CC(NC(=O)C1CCCCC1)C(=O)NC1=NCCS1` (configuration not stated), the Potency was 20.6 µM (active) and the cell number change was -6.79%.
In the case of `Clc1cc(CSc2ccccc2)nc(-c2ccccc2)n1`, the Potency is reported as “inactive”.
In the case of `Cc1ccc2nc(-c3ccc4c(c3)NC(=O)CO4)cn2c1`, the Potency is reported as “inactive” and the cell number change is reported as 4.69%.
For `N#CCCN(C(=O)COc1ccc(C#N)cc1)c1ccc(F)cc1`, the Potency was “inactive” and the cell number change was 6.15%.
For `CN1CCN(S(=O)(=O)c2ccc(NC(=O)c3ccc(Br)s3)cc2)CC1`, the Potency was “inactive” and the cell number change was -9.91%.
With `O=C(c1ccc(CS(=O)c2ccccc2Cl)o1)N1CCCCCC1` (configuration not stated) the Potency was “inactive” and the cell number change was -21.2%.
For `COc1ccccc1N(CC(=O)Nc1ccccc1C(=O)N1CCOCC1)S(C)(=O)=O`, the Potency was “inactive” and the cell number change was 1.26%.
In the case of `O=C(CCCC(=O)OCC(F)(F)C(F)F)Nc1ccc(NC(=O)CCCC(=O)OCC(F)(F)C(F)F)cc1`, the Potency is reported as “inactive” and the cell number change is reported as 25.6%.
With `CN1c2ccsc2C(O)=C(C(=S)Nc2ccccc2)S1(=O)=O` the Potency was 18.4 µM (active) and the cell number change was 15.4%.
For `CCOc1ccc(NC(=O)C2CCCN2S(=O)(=O)c2ccc(OCC)cc2)cc1` (configuration not stated), the Potency was 0.651 µM (active) and the cell number change was 9.72%.
For `O=C(Nc1cccc(F)c1)c1cccc(S(=O)(=O)N2CCOCC2)c1`, the Potency was “inactive” and the cell number change was -12.5%.
For `CCOC(=O)N1CCN(C(=O)CN(c2cccc(C)c2)S(=O)(=O)c2ccc(C)cc2)CC1`, the Potency was 5.8 µM (active) and the cell number change was 6.11%.
In the case of `COC(=O)c1cn(CC(=O)N2C(C)CCCC2C)c2ccccc12` (configuration not stated), the Potency is reported as “inactive” and the cell number change is reported as 9.64%.
For `COc1cc(CC(=O)NCc2ccco2)cc(OC)c1OC`, the Potency was “inactive”.
In the case of `COc1ccccc1-n1c(SCC(=O)N2CCCCC2)nc(O)c(Cc2ccccc2)c1=O`, the Potency is reported as “inactive” and the cell number change is reported as -4.53%.
For `Cc1nn(Cc2ccc(Cl)cc2)c(C)c1NC(=O)CCCn1nc([N+](=O)[O-])c(Cl)c1C`, the Potency was “inactive” and the cell number change was -11.8%.
In the case of `O=C1CC(c2ccc3c(c2)OCCO3)Oc2ccc([N+](=O)[O-])cc21` (configuration not stated), the Potency is reported as 7.31 µM (active) and the cell number change is reported as -9.91%.
For `COc1ccc(NC(=O)c2cccc([N+](=O)[O-])c2)cc1`, the Potency was “inactive” and the cell number change was 0.213%.
For `O=C(CSc1ccccc1)Nc1nnc(COc2ccc(Cl)cc2)s1`, the Potency was 9.2 µM (active) and the cell number change was -4.77%.
For `O=C(CN(Cc1ccccc1)S(=O)(=O)c1ccccc1)N/N=C/c1ccc([N+](=O)[O-])cc1`, the Potency was “inactive” and the cell number change was -4.65%.
With `O=C(c1ccccc1C(=O)N1CCN(c2ccc(F)cc2)CC1)N1CCN(c2ccc(F)cc2)CC1` the Potency was 2.59 µM (active) and the cell number change was -27%.
In the case of `N#C/C(=C/c1ccccc1[N+](=O)[O-])c1nnc2n1CCCCC2`, the Potency is reported as “inactive” and the cell number change is reported as 5.26%.
For `O=C(Cc1c(Cl)cccc1Cl)Nc1ccc(S(=O)(=O)Nc2ncccn2)cc1`, the Potency was “inactive” and the cell number change was 17.5%.
